Results filed as inconclusive are left out. Active and inactive are the calls of the source. Calls come from the whole dose curve; as a rule, active = well fitted curve in the direction sought with a large enough effect in the repeat runs; inconclusive = weak or mixed curves; inactive = no such curve, though single readings can be large; an effect the other way counts as inactive or inconclusive.
biological target: Cytochrome P450 1A2 (Homo sapiens) (UniProt P05177); test: Cytochrome P450 Family 1 Subfamily A Member 2 (CYP1A2) small molecule antagonists: luciferase reporter qHTS assay (AID 1671199); conditions: P450-Glo CYP1A2 enzyme, luciferin luminescence, 1 h; series mostly up to 115 µM; activity change, negative = inhibition: at the top concentration
Sequence (P05177 whole entry, looked up): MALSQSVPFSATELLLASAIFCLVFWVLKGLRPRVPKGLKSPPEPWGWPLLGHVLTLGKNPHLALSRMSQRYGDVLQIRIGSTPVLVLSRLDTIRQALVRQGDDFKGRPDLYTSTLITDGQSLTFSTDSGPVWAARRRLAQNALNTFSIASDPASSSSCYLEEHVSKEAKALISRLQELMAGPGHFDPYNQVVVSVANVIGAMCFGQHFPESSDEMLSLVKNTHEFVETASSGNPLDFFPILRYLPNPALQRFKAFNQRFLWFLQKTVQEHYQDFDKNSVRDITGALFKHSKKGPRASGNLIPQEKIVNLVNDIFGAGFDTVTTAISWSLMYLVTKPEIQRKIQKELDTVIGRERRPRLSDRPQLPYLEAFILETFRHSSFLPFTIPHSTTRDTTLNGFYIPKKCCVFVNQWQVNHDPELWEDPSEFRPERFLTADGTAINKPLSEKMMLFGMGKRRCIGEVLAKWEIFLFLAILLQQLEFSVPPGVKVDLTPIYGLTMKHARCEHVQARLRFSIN
Procedure, shortened: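 Read-out is luminescence from luciferin detection reagent (20 min) proportional to CYP1A2 activity; compounds in DMSO preincubated 10 min with enzyme and proluciferin substrate, then NADPH regeneration solution, 1 h, room temperature.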
% is set by controls: 0 for no effect and ±100 for the full control effect; potency is the fitted concentration of half-maximal effect.
Note: nearly all actives have a fitted effect of over 50% in size.

Compound | Potency | activity change, negative = inhibition
Nc1ccc([N+](=O)[O-])cc1Cl | 25.2 µM (active) | –
O=C/C(Cl)=C(/Cl)C(=O)O | inactive | –
O=c1[nH]c2ccccc2n1C1CCN(CCCC(c2ccc(F)cc2)c2ccc(F)cc2)CC1 | – | 4.04% [at 53 µM] (inactive)
COc1ccc(OC)c(C=O)c1 | 28.3 µM (active) | –
CCOCn1c(-c2ccc(Cl)cc2)c(C#N)c(Br)c1C(F)(F)F | 0.633 µM (active) | –
CC(C)Oc1cccc(NC(=O)c2ccccc2C(F)(F)F)c1 | 10.6 µM (active) | –

biological target: Voltage-gated inwardly rectifying potassium channel KCNH2 (Homo sapiens) (UniProt Q12809); test: Human Ether-a-go-go-Related Gene (hERG) channel small molecule antagonists: fluorescence cell-based qHTS assay (AID 1671200); conditions: hERG-U2OS cells, FluxOR thallium flux fluorescence; series mostly up to 76.8 µM; activity change, negative = inhibition: at the top concentration;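 for activity change, negative = inhibition: hERG-expressing U2OS cells given a thallium stimulus after FluxOR II dye loading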
Sequence (Q12809 whole entry, looked up): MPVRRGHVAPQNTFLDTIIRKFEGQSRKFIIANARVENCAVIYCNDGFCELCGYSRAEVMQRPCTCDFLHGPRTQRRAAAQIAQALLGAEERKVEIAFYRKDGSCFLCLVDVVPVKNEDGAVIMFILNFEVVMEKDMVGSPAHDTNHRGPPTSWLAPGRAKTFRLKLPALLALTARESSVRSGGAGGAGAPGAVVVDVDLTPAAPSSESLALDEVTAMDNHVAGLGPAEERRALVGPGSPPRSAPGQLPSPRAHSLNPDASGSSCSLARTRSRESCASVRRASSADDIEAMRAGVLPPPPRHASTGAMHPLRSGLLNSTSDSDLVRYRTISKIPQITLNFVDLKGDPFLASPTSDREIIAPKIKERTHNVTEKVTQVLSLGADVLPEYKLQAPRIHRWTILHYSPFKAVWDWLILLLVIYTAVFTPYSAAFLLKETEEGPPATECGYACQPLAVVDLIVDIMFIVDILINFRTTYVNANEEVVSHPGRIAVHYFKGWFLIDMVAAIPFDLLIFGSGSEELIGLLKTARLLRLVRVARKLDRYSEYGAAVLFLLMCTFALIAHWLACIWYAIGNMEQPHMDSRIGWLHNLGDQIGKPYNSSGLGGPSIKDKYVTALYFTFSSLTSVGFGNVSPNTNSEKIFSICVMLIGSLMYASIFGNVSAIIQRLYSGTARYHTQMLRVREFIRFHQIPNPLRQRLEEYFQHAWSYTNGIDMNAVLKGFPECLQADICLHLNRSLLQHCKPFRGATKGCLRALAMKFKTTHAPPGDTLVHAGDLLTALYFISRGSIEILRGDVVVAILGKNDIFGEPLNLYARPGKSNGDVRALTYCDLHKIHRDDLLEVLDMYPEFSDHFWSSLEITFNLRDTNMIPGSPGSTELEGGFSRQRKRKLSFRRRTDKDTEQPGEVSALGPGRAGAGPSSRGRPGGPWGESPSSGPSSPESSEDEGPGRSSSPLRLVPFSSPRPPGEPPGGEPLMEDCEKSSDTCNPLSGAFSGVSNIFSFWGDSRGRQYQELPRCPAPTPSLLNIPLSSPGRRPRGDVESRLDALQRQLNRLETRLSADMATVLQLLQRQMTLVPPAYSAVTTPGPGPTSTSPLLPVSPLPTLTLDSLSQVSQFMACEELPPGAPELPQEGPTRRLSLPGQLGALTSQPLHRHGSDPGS
Procedure, shortened: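 Measured: Tl+ flux via fluorescence (480/540 nm) in hERG-expressing U2OS cells after 1 h dye loading at room temperature.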

Compound | activity change, negative = inhibition | Potency
c1ccc2c(c1)OCC(C1=NCCN1)O2 (stereo not drawn) | -0.312% [at 35.3 µM] (inactive) | –
CC(C)CCCCCOC(=O)c1ccccc1C(=O)OCCCCCC(C)C | 1.14% (inactive) | –
CC(C)CC(C)N (stereo not drawn) | -5.92% (inactive) | –
CC(C)CBr | -3.76% (inactive) | –
CCOC(=O)c1ccccc1S(=O)(=O)NC(=O)Nc1nc(Cl)cc(OC)n1 | -0.91% (inactive) | –
CN(CCCC(O)c1cccnc1)N=O (stereo not drawn) | -1.13% (inactive) | –
CCCCCCCCCCBr | 0.623% (inactive) | –
Nc1ccc(Sc2ccc(N)cc2)cc1 | -10.7% (inactive) | –
N#CCCO | -0.982% (inactive) | –
Oc1ccc(C(c2ccc(O)cc2)(C(F)(F)F)C(F)(F)F)cc1 | – | 43.4 µM (active)
Brc1c(Br)c(Br)c(Oc2c(Br)c(Br)c(Br)c(Br)c2Br)c(Br)c1Br | -0.0422% [at 15.8 µM] (inactive) | –
CN(C)S(=O)(=O)N(SC(F)(Cl)Cl)c1ccccc1 | – | 19.5 µM (active)
N#CC(Cl)Cl | -1.63% (inactive) | –
Nc1ccc(Cc2ccc(N)c(Cl)c2)cc1Cl | -12.7% (inactive) | –
Cc1cc(C)c(C2=C(OC(=O)CC(C)(C)C)C3(CCCC3)OC2=O)c(C)c1 | -8.91% (inactive) | –
COc1ccc(N)cc1N | – | inactive
S=C=Nc1cccc2ccccc12 | 6.41% (inactive) | –

From PubChem BioAssay (Tox21)
